# Source: paper PMC7862700, “An all-to-all approach to the identification of sequence-specific readers for epigenetic DNA modifications on cytosine”
# Columns and labels:
# Experiment in all cases: DAPPL (digital affinity profiling via proximity ligation, sequencing); 10 mM Tris-HCl pH 7.5, 50 mM NaCl, 1 mM DTT, 4% glycerol, room temperature, 30 min; GST-TFs on glutathione beads, 16-mer random dsDNA library, 0.1% formaldehyde crosslink after washing; high values mean tight binding
# [1] = molecular target: T1, FEV (Homo sapiens, UniProt Q99581 1-238); conditions: protein: recombinant; tags: N-terminal GST; dsDNA, one strand shown
# T1 sequence: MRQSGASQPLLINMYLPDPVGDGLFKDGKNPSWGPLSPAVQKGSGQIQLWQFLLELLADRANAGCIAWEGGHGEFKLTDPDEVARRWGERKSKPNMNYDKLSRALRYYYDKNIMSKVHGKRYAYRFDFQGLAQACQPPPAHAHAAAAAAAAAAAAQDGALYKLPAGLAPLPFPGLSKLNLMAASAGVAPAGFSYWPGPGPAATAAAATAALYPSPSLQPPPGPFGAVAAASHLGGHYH
# Summary of the method: (§1)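 Beads coated with glutathione captured GST-fused human transcription factors that had been expressed in yeast, and the factors were then given DNA barcodes and pooled with a tag-only sample. The pools were incubated with 200 nmole of a random double-stranded 16-mer DNA library in Tris/NaCl/DTT/glycerol buffer for 30 min at room temperature, washed, crosslinked with 0.1% formaldehyde and proximity-ligated with BsaI/T4 ligase at 37 °C for 1 h. PCR amplification and Illumina NextSeq500 sequencing came last. Binding signal is each hexamer's read frequency for a factor divided by its frequency for the tag-only sample.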
# [2] = molecular target: ETV5 (Homo sapiens, UniProt P41161 1-510); conditions: protein: recombinant; tags: N-terminal GST; dsDNA, one strand shown
# Summary of the method: as §1
# [3] = molecular target: HSF1 (Homo sapiens, UniProt Q00613 1-529); conditions: protein: recombinant; tags: N-terminal GST; chain copies: 3; dsDNA, one strand shown
# Summary of the method: as §1
# [4] = molecular target: T2, SPIC (Homo sapiens, UniProt Q8N5J4 1-248); conditions: protein: recombinant; tags: N-terminal GST; dsDNA, one strand shown
# T2 sequence: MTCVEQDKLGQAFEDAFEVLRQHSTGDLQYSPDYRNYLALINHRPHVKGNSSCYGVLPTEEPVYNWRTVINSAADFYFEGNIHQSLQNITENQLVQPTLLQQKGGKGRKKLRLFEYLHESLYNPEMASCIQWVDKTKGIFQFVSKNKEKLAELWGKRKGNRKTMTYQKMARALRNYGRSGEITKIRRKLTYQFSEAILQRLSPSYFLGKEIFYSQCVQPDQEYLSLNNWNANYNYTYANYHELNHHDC
# Summary of the method: as §1
# [5] = molecular target: ELF4 (Homo sapiens, UniProt Q99607 1-663); conditions: protein: recombinant; tags: N-terminal GST; dsDNA, one strand shown
# Summary of the method: as §1
# [6] = molecular target: T3, ELK4 (Homo sapiens, UniProt P28324-2 1-405); conditions: protein: recombinant; tags: N-terminal GST; dsDNA, one strand shown
# T3 sequence: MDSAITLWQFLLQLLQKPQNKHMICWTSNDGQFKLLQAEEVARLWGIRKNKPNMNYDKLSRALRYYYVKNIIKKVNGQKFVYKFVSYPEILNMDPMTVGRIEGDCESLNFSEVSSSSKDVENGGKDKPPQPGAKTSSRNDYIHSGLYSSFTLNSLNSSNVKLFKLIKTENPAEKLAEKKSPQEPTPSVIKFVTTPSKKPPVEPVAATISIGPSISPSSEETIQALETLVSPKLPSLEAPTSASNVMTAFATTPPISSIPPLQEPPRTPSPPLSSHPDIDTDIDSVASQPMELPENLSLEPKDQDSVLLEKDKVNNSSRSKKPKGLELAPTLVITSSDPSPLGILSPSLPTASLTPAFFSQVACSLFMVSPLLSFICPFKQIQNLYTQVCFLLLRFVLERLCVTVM
# Summary of the method: as §1
# [7] = molecular target: T4, ETV2 (Homo sapiens, UniProt O00321 1-342); conditions: protein: recombinant; tags: N-terminal GST; dsDNA, one strand shown
# T4 sequence: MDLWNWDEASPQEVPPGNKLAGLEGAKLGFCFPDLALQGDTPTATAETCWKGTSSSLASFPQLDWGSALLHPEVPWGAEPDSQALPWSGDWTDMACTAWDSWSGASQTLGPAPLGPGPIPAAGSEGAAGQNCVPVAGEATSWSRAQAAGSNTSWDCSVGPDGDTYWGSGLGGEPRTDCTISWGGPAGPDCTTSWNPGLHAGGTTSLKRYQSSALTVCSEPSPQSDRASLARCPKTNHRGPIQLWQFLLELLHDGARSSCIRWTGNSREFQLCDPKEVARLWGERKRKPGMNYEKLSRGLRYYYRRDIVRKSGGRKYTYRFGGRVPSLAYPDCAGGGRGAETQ
# Summary of the method: as §1
# [8] = molecular target: T5, ELF3 (Homo sapiens, UniProt P78545 1-371); conditions: protein: recombinant; tags: N-terminal GST; dsDNA, one strand shown
# T5 sequence: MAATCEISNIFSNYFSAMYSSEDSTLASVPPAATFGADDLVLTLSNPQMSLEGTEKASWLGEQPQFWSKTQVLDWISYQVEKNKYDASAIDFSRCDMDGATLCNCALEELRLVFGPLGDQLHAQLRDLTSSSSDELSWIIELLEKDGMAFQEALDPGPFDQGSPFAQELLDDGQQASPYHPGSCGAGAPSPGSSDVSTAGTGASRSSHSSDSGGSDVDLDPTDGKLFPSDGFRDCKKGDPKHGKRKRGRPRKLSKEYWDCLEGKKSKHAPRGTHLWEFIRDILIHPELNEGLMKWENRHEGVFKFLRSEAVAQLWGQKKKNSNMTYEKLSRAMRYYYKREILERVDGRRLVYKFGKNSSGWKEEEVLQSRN
# Summary of the method: as §1
# [9] = molecular target: CRX (Homo sapiens, UniProt O43186 1-299); conditions: protein: recombinant; tags: N-terminal GST; dsDNA, one strand shown
# Summary of the method: as §1
# [10] = molecular target: ETV1 (Homo sapiens, UniProt P50549 1-477); conditions: protein: recombinant; tags: N-terminal GST; dsDNA, one strand shown
# Summary of the method: as §1
# [11] = molecular target: T6, ERF (Homo sapiens, UniProt P50548 1-548); conditions: protein: recombinant; tags: N-terminal GST; dsDNA, one strand shown
# T6 sequence: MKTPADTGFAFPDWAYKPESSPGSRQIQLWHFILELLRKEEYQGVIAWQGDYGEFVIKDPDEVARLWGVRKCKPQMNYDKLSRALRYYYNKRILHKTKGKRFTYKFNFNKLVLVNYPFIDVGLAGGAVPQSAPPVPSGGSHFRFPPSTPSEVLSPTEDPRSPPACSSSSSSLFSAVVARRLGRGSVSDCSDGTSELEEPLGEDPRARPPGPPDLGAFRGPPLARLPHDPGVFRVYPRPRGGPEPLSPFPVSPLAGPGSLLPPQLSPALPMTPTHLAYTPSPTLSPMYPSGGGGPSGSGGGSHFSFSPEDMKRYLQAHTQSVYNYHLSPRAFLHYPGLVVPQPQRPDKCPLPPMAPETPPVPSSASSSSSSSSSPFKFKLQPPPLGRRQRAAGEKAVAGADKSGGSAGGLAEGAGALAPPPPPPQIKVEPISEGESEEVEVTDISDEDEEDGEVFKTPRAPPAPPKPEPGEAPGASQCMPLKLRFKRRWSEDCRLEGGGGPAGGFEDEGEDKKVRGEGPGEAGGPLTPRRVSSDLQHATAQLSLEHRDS
# Summary of the method: as §1
# [12] = molecular target: T7, ETV3L (Homo sapiens, UniProt Q6ZN32 1-361); conditions: protein: recombinant; tags: N-terminal GST; dsDNA, one strand shown
# T7 sequence: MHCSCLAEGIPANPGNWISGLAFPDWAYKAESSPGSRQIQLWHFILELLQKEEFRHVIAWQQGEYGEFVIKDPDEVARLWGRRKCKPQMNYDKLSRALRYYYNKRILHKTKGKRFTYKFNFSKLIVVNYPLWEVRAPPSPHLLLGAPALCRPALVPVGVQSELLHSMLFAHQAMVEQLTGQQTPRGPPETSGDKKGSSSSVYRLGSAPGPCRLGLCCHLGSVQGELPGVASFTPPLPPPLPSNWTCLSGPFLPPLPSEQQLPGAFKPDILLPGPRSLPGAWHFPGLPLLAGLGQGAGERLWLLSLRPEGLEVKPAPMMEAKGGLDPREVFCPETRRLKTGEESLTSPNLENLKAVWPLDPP
# Summary of the method: as §1
# [13] = molecular target: T8, ETS2 (Homo sapiens, UniProt P15036 1-469); conditions: protein: recombinant; tags: N-terminal GST; dsDNA, one strand shown
# T8 sequence: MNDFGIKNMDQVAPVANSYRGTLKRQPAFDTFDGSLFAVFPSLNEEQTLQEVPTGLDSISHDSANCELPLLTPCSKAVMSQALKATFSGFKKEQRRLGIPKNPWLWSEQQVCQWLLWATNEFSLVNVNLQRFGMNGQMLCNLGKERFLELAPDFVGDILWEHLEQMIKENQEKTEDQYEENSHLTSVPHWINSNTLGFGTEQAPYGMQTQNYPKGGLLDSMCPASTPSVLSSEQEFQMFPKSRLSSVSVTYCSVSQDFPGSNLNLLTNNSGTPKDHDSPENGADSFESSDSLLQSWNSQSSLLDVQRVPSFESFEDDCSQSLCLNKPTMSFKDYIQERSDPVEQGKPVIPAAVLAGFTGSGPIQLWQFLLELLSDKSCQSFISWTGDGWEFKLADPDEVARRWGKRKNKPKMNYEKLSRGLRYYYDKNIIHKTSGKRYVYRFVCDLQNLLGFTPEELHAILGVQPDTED
# Summary of the method: as §1
# [14] = molecular target: T9, SPDEF (Homo sapiens, UniProt O95238 1-335); conditions: protein: recombinant; tags: N-terminal GST; dsDNA, one strand shown
# T9 sequence: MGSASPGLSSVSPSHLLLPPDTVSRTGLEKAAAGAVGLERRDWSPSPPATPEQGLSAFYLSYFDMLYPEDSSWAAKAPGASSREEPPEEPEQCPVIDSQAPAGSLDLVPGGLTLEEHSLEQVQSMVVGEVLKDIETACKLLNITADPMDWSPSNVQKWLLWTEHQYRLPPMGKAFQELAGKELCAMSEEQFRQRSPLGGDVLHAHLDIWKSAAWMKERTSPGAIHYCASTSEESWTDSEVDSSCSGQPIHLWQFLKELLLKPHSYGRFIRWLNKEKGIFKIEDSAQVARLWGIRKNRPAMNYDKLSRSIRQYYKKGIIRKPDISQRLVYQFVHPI
# Summary of the method: as §1
# [15] = molecular target: T10, ETV7 (Homo sapiens, UniProt Q9Y603 1-341); conditions: protein: recombinant; tags: N-terminal GST; dsDNA, one strand shown
# T10 sequence: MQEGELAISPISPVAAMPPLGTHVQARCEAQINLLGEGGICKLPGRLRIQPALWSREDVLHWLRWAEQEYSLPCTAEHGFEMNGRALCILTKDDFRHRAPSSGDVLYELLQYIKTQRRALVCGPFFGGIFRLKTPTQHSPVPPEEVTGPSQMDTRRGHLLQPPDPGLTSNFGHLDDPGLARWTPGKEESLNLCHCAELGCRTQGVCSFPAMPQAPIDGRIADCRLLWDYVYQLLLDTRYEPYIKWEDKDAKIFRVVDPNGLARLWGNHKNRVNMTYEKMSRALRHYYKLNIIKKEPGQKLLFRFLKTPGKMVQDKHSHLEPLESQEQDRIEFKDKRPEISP
# Summary of the method: as §1
# [16] = molecular target: T11, ELF5 (Homo sapiens, UniProt Q9UKW6-2 1-255); conditions: protein: recombinant; tags: N-terminal GST; dsDNA, one strand shown
# T11 sequence: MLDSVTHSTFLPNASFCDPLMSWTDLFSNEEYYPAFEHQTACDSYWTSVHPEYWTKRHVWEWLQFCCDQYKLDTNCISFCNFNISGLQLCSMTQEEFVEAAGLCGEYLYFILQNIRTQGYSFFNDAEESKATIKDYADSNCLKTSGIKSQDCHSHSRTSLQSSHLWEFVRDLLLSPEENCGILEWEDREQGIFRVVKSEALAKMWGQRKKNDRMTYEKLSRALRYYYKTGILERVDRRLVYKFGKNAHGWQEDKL
# Summary of the method: as §1
# [17] = molecular target: T12, ETV3 (Homo sapiens, UniProt P41162-2 1-143); conditions: protein: recombinant; tags: N-terminal GST; dsDNA, one strand shown
# T12 sequence: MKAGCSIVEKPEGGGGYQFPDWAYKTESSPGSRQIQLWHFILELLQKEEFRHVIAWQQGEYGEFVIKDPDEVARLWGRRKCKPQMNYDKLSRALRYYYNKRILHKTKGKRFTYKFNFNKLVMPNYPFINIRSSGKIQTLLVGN
# Summary of the method: as §1
# [18] = molecular target: ETV6 (Homo sapiens, UniProt P41212 1-452); conditions: protein: recombinant; tags: N-terminal GST; dsDNA, one strand shown
# Summary of the method: as §1
# Chain of ETV5 (P41161 whole entry): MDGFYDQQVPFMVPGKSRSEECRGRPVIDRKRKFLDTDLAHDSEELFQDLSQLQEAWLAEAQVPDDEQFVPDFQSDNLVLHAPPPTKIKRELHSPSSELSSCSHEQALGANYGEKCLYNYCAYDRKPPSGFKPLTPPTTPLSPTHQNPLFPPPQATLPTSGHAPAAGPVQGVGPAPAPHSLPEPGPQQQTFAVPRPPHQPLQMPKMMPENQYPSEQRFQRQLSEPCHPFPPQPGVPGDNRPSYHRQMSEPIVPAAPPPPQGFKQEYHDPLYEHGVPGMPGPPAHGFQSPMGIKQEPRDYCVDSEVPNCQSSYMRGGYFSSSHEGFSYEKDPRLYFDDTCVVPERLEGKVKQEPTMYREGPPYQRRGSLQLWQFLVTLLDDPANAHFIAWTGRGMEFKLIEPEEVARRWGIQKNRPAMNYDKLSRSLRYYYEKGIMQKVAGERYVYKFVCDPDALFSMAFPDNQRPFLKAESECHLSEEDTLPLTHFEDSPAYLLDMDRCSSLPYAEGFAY
# Chain of ETV1 (P50549 whole entry): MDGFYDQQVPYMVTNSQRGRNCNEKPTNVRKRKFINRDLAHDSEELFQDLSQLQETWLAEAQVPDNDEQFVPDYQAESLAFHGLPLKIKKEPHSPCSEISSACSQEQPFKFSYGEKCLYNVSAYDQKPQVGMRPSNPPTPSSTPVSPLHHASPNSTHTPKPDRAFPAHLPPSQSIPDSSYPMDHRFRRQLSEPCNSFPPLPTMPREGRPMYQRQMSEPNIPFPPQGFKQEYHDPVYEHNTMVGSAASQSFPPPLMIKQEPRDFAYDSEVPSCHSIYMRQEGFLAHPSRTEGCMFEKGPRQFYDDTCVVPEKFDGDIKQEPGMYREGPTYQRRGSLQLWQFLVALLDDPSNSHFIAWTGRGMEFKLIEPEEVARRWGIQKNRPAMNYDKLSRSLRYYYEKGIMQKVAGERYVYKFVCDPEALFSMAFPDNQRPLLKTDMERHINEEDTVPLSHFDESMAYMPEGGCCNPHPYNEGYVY
# Chain of ETV6 (P41212 whole entry): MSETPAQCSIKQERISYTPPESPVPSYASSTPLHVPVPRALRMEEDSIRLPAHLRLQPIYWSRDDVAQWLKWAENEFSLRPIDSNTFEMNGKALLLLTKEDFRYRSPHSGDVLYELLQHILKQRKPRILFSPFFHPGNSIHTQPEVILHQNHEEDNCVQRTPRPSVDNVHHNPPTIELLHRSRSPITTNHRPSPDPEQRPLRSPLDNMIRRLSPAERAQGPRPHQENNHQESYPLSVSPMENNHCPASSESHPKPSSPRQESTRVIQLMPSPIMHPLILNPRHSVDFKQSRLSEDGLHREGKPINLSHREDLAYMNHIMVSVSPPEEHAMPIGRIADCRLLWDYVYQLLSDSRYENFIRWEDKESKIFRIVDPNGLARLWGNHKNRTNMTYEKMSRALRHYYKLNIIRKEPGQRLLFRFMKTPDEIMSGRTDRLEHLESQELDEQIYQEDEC
# Chain of HSF1 (Q00613 whole entry): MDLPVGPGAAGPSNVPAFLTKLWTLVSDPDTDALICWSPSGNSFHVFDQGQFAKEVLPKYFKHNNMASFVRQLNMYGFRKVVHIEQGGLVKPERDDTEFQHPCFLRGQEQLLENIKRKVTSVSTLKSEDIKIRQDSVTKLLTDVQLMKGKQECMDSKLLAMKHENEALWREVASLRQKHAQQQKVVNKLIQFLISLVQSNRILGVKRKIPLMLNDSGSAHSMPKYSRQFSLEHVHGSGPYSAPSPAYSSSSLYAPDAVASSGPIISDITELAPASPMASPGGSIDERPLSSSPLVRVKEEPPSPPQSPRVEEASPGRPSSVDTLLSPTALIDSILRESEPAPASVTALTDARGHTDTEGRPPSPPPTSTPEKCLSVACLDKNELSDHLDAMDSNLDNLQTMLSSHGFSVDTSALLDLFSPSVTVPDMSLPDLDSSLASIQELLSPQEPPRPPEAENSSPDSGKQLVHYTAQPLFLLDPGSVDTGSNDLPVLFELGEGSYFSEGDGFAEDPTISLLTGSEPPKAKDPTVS
# Chain of CRX (O43186 whole entry): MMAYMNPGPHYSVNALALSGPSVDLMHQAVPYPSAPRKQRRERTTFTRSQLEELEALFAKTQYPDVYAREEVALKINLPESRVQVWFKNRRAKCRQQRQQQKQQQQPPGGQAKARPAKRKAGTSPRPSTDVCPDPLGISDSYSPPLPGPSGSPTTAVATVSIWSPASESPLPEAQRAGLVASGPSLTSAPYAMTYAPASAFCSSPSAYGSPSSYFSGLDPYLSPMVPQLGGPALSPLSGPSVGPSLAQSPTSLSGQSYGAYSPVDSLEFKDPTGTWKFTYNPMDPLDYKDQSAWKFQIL
# Chain of ELF4 (Q99607 whole entry): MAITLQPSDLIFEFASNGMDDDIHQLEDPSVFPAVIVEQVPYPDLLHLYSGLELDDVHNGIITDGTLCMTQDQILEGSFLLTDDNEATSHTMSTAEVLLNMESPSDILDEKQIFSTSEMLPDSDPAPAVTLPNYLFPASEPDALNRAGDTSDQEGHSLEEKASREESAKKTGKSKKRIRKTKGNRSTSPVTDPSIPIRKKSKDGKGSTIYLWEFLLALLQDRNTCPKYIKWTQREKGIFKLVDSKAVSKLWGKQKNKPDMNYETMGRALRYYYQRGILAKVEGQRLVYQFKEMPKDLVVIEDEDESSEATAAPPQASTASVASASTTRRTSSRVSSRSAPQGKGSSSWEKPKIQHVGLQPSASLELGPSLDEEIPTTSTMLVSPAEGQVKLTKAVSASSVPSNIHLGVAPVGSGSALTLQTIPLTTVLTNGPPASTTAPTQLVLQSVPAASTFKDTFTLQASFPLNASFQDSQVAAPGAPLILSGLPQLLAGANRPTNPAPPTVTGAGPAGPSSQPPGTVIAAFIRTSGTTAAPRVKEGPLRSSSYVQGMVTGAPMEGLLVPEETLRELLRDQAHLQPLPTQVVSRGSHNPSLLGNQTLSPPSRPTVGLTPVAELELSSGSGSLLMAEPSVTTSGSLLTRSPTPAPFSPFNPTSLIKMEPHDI
sequence,measurement,setting,value
TCTCAA,binding signal,[1],"1.25 fold enrichment (6-mer frequency, TF over GST control)"
same,binding signal,[2],"1.3 fold enrichment (6-mer frequency, TF over GST control)"
same,binding signal,[3],"1.33 fold enrichment (6-mer frequency, TF over GST control)"
same,binding signal,[4],"1.24 fold enrichment (6-mer frequency, TF over GST control)"
same,binding signal,[5],"1.35 fold enrichment (6-mer frequency, TF over GST control)"
same,binding signal,[6],"1.25 fold enrichment (6-mer frequency, TF over GST control)"
same,binding signal,[7],"1.34 fold enrichment (6-mer frequency, TF over GST control)"
same,binding signal,[8],"1.45 fold enrichment (6-mer frequency, TF over GST control)"
same,binding signal,[9],"1.39 fold enrichment (6-mer frequency, TF over GST control)"
same,binding signal,[10],"1.3 fold enrichment (6-mer frequency, TF over GST control)"
same,binding signal,[11],"1.22 fold enrichment (6-mer frequency, TF over GST control)"
same,binding signal,[12],"1.28 fold enrichment (6-mer frequency, TF over GST control)"
same,binding signal,[13],"1.25 fold enrichment (6-mer frequency, TF over GST control)"
same,binding signal,[14],"1.23 fold enrichment (6-mer frequency, TF over GST control)"
same,binding signal,[15],"1.17 fold enrichment (6-mer frequency, TF over GST control)"
same,binding signal,[16],"1.15 fold enrichment (6-mer frequency, TF over GST control)"
same,binding signal,[17],"1.3 fold enrichment (6-mer frequency, TF over GST control)"
same,binding signal,[18],"1.27 fold enrichment (6-mer frequency, TF over GST control)"
